Growth data for 25 compounds are collected here from PubChem BioAssay (NCI).

The panel holds about 83,000 compounds, 20% with a hit somewhere; the sample as a whole holds those more often.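 The test compound was applied at a single concentration to cells in 96-well plates for 48 hours, and percent growth was recorded.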 Calls of active or inactive are those of the source. Rule for the calls: active = growth percent below 10; inactive = the rest.

The subject of the assay is HL-60(TB) leukemia. The assay is described as follows: NCI-60 one-dose screen, 48 h (100 = growth as untreated, 0 = no growth, -100 = all killed). The note with it: 10 µM unless noted.
Turning to `CSc1nnc2c(=O)n(C)c(=O)n(C)c2n1`, the growth is 161% (inactive).

As to `CCn1cc(C2=C(c3cn(C)c4ncccc34)C(=O)NC2=O)c2cccnc21`, the growth is 89.8% (inactive).

Regarding `COc1ccc(C(=O)CC(c2ccccc2)C(C#N)c2ccccc2)cc1` (stereo not given), the growth was 87.3% (inactive).

For the compound `CSc1nc(NCCN2CCOCC2)c(C#N)c(-c2cccc([N+](=O)[O-])c2)n1`, the growth is 100% (inactive).

For `CCOc1ccc(C(=O)O)cc1`, the growth was 103% (inactive).

As to `c1cc2cccc3c4cccc5cccc(c(c1)c23)c54`, the growth is 109% (inactive).

With `CCc1nnc(CNc2ccc(Cl)cc2)o1`, the growth is 92% (inactive).

As for `CC(=O)OC[C@]12CC[C@@H](C(=O)CBr)[C@@H]1[C@H]1CC[C@@H]3[C@@]4(C)CC[C@H](OC(C)=O)C(C)(C)[C@@H]4CC[C@@]3(C)[C@]1(C)CC2`, the growth was 63.8% (inactive).

As for `C=C1CC2(OC1=O)C(=O)N(CCCCCCCN1C(=O)C3(CC(=C)C(=O)O3)c3ccccc31)c1ccccc12` (stereo not given), the growth was 11.7% (inactive).

With `COc1cc2oc(-c3cccc(C(=O)Nc4ccc(Cl)cc4)c3)cc(=O)c2c(O)c1OC`, the growth was 85.6% (inactive).

As for `CNC(=O)c1cc(Oc2ccc(NC(=O)Nc3ccc(Cl)c(OC(F)(F)F)c3)c(F)c2)ccn1`, the growth was 28.9% (inactive).

In the case of `CC(C)CCSc1nc(NNC(N)=O)c(C#N)c(-c2ccccc2)n1`, the growth was 99.8% (inactive).

With `COc1ccc(C(=O)N2N=C(c3ccc(Br)cc3)CC2c2cn(-c3ccccc3)nc2-c2ccccc2)cc1` (stereo not given), the growth was 32.7% (inactive).

As to `COc1cc(/C=C/C(=O)c2c(-c3ccc(Cl)cc3)nc3sc(C)nn23)cc(OC)c1OC`, the growth was 50.6% (inactive).

Take `COC(=O)CNc1nc(N(C)O)nc(N(C)O)n1`: the growth was -7.42% (active).

Consider `Nc1n[nH]c2ccc([C@@H]3Nc4c(F)cc5[nH]ncc5c4[C@H]4C5CCC(C5)[C@@H]34)cc12` (stereo not given in full), for which the growth is 1.76% (active).

Take `COc1cccc(-c2nc3sccn3c2-c2ccnc(NCCNC(=O)c3ccccc3)n2)c1`: the growth was 94.2% (inactive).

Consider `Cc1ccccc1CC(N)C(=O)O` (stereo not given), for which the growth was 103% (inactive).

For the compound `CN1C(=O)N(C)C2(c3ccccc3)N(CC(=O)Nc3ccccc3O)C(=O)NC12c1ccccc1` (stereo not given), the growth was 98.9% (inactive).

As for `CCCCNC(=O)c1cc([N+](=O)[O-])cc(C2CCCCC2)c1O`, the growth is 19.8% (inactive).

For `O=C(Cc1ccc(NC(=O)c2cccc(Cl)c2)cc1)NCc1ccccc1`, the growth was -14% (active).

Consider `Cc1[nH]c(C(=O)Nc2cccc(OC3CCNCC3)c2)c(Cl)c1Cl`, for which the growth is 54.9% (inactive).

In the case of `O=C1Nc2ccccc2/C1=C/C(=O)c1ccc(N2CCOCC2)cc1`, the growth is 49.8% (inactive).

Turning to `CCOC(=O)c1cc(C(=O)c2cc(OC)cc(OC)c2)n2ccc3ccccc3c12`, the growth is 103% (inactive).

For `COc1ccc(C(=O)/C=C/c2ccc(Cl)cc2)cc1S(N)(=O)=O`, the growth is -3.41% (active).
